# In ChEMBL document CHEMBL3988442, “University of Dundee, Small-Polar-MMV Screening Library” (2021):
# Among all 69,000 compounds or so, about 420 (0.61%) showed an effect of 50% or more. This is one part of a sample in which strong results are shown more often than they occur.
# Target: T1, Histidine--tRNA ligase (Leishmania infantum) (UniProt A4I591)
# T1 sequence (whole entry): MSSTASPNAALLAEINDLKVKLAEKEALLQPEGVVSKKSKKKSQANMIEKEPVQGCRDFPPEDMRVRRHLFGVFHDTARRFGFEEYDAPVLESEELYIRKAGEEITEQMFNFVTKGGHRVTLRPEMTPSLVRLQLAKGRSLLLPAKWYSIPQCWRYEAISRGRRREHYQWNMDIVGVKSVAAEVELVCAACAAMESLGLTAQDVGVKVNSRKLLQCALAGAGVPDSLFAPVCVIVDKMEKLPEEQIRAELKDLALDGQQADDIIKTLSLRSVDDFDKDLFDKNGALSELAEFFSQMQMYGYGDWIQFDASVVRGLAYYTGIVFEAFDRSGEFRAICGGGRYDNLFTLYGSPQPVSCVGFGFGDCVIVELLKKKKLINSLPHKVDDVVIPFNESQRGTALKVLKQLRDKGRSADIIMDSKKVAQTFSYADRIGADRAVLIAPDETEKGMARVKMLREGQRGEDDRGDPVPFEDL
# Assay: Leishmania infantum Histidine tRNA synthetase (LdHisRS)
# Assay type: functional
# Design: scale not given: in the data most compounds retested in dose-response had high values
# Conditions: 30 µM
row,SMILES,Percent Effect [%]
1,COc1cccc(C(=O)N2C[C@@H](c3ccccc3)[C@@H]3NCCCC[C@@H]32)c1,10.3
2,COCC(=O)N1CCC(C)(c2cc(O)[nH]n2)CC1,17.1
3,Cc1csc(CN2CC[C@H]3C(=O)N(c4cccnc4)CCO[C@H]3C2)n1,23.1
4,COCCNc1cc(-c2ccccc2CCN)c2cc[nH]c2n1,4.84
5,CC(=O)N1CCN2C[C@H](CO)[C@@H](c3ccccc3)[C@H]2C1,2.04
6,O=C(CC1CC1)N[C@@H]1CN(C(=O)c2ccsc2)C[C@@H]2CCCO[C@@H]21,0.901
7,CN(C)C(=O)N1C[C@@H]2CC[C@H](C1)N(S(=O)(=O)c1cccnc1)C2,12.1
8,CCn1nc2c(cc1=O)CN(CC(=O)N(C)c1nccs1)CC2,5.56
9,c1cc(CN2CC[C@H]3O[C@@H](COCC4CCOCC4)CC[C@H]32)ccn1,22
10,O=C1CC(c2ccc(C(=O)O)cc2)c2ncn(-c3ccccc3Cl)c2N1 (centres undefined),45
11,CNc1cc(-c2ccccc2CN)c2cc[nH]c2n1,80.7
12,CS(=O)(=O)N1CCCC(Cc2ccnc3ccncc23)CC1 (centres undefined),80.2
13,OC1CCCN(Cc2c(-c3ccco3)[nH]c3ncccc23)C1 (centres undefined),66.7
14,COc1cccc(OCC(=O)N(C)c2cccnc2N(C)C)c1,10.2
15,Cc1cccc2c1nc(COCC(=O)O)n2-c1ccc(N)nc1,1.67
16,Cc1cccc(CN2C[C@@H]3OCCN(CC(=O)N(C)C)[C@@H]3C2)c1,13.5
17,CCCn1nc2c(cc1=O)CN(CC(=O)Nc1cc(C)no1)CC2,18.2
18,Cn1cc(NC(=O)c2cccc3cccnc23)ccc1=O,20.5
19,CCS(=O)(=O)N1CCO[C@H]2[C@H](Oc3ncccc3F)CC[C@@H]21,8.22
20,COc1ccccc1C(=O)NC(c1ccccn1)[C@H]1CC[C@H](CN)CC1 (some centres undefined),88.4
21,CNC(=O)CN1CC[C@H]2CN(C(=O)c3cccn3C)C[C@H]2C1,2.78
22,O=C1CC(c2cccnc2)c2c(c(C(=O)O)cn2-c2ccccc2F)N1 (centres undefined),20.6
23,Cn1cc(NS(=O)(=O)c2ccc(OC(F)(F)F)cc2)ccc1=O,82

row,SMILES,Percent Effect [%]
1,Cc1ccc(-c2nc(CN3CCc4nn(C)c(=O)cc4C3)co2)cc1,107
2,Cn1cnc2c1CCN(Cc1csc(-c3ccc(F)cc3)n1)C2,10.2
3,CN1CCN(Cc2cccc(NCc3cc[nH]n3)c2)CC1,12.3
4,O=C(c1cncc(N2CC[C@@]3(O)CCNC[C@H]3C2)n1)N1CCCC1,0
5,CC(=O)N1[C@H](Cn2cncn2)C[C@@H]2CN(CC3CC3)CC[C@@H]21,11.1
6,Cc1c(CN2CCOCC2)c(O)n(CCc2ccccc2)c(=O)c1C#N,60.5
7,O=S(=O)(c1cccnc1)N1C[C@@H]2CC[C@H](C1)N(Cc1ccccn1)C2,7.53
8,CC(CCc1ccccc1F)C(=O)NS(C)(=O)=O (centres undefined),16.9
9,COc1cnc(N2CC(N3CCOCC3)C2)nc1-c1ccnn1C,92.2
10,Cc1cc(O)ccc1-c1cc(-c2cnn(C)c2C2CC2)c(C#N)c(N)n1,29.1
11,O=C(Cn1ccc2sccc2c1=O)NCc1ccc(F)cc1,5.43
12,O=C(NC[C@]12COC[C@H]1CN(Cc1nccs1)C2)c1ccsc1,0
13,c1cncc(N2CCCC3(CCN(CCN4CCCC4)CC3)C2)c1,15.3
14,CCc1cccc(OCCCN(C)C(=O)CN2CCNC2=O)c1,8.85
15,O=C1NC(c2ccccc2)=N[C@@]12CC[C@@H]1CN(Cc3ccncc3)C[C@@H]12,25
16,O=C(c1ccc(F)cc1)N1C[C@H]2CCC[C@@]2(COCc2ccncc2)C1,18.6
17,CN1[C@@H](C(=O)NCC2CC2)C[C@H]2CN(Cc3cccc(C#N)c3)C[C@H]21,17.4
18,COCCN1CCO[C@H]2CN(Cc3cc[nH]n3)C[C@H]21,23.8
19,Cc1nc2ccccc2nc1CN(C)CC1CCCN1c1cccnn1 (centres undefined),34.7
20,CC(C)CC(=O)N1CC[C@H]2N(C)CC[C@@]2(C(=O)Nc2ccccc2)CC1,15.4
21,NC(=O)C1CCCN(Cc2c(-c3ccco3)[nH]c3ncccc23)C1 (centres undefined),55.6
22,COc1ccsc1C(=O)NCCNc1ccccc1,11.7
23,CCn1cc(C(=O)N2C[C@H]3C[C@H](Oc4ccccc4)C[C@H]3C2)cn1,11.5

row,SMILES,Percent Effect [%]
1,CC(C)CN1C[C@@H]2OCC(=O)N(Cc3nccn3C)[C@@H]2C1,23
2,Cc1noc(C)c1CN1CCO[C@H]2CN(C(=O)C3CCOCC3)C[C@H]21,7.96
3,CNC(=O)[C@@]12CCO[C@@H]1CCN(S(=O)(=O)c1ccc(C)cc1)C2,-5
4,CC(=O)N1CCO[C@@H]2CN(S(=O)(=O)c3ccc(C)cc3)CC[C@@H]2C1,50.9
5,CN(C)C(=O)CO[C@H]1CN(Cc2nccs2)[C@@H]2COC[C@H]12,9.91
6,COCCN1CCCC(C)(c2cc(O)[nH]n2)C1 (centres undefined),47.1
7,O=C([C@@H]1CC[C@@H]2[C@@H](CCN2CCOCc2ccccc2)O1)N1CCCC1,16
8,O=C(NCC1CC1)[C@H]1C[C@H]2OCC[C@H]2N(Cc2ccoc2)C1,10.5
9,COCCC(=O)N1CCN(CC2CC2)c2ccccc21,26.5
10,CCSc1ccc(NC(=O)N2CCCC2c2ccncc2)cn1 (centres undefined),1.65
11,CN1CCN(Cc2nc3c(s2)CCCC3)[C@H]2CS(=O)(=O)C[C@H]21,18.3
12,Cc1cccc(NC(=O)c2[nH]nc(C(C)C)c2Br)n1,12.5
13,CNC(=O)[C@@H]1CC[C@@H]2[C@@H](CCN2C(=O)N(C)C)O1,0
14,Cc1occc1C(=O)N1C[C@@H](OCc2cccnc2)[C@H]2OCCC[C@@H]21,28.2
15,CN1CCO[C@@H]2CN(C(=O)NCc3cccc(F)c3)CC[C@@H]2C1,4.54
16,Cc1ccc(CN2Cc3ccccc3O[C@]3(CC[C@H](CO)CC3)C2)s1,16.5
17,Cn1cc(C(=O)N2CCCC2c2ccc3c(c2)OCCO3)ccc1=O (centres undefined),27.3
18,CN1CCO[C@@H]2CN(S(=O)(=O)c3ccc(F)cc3)CC[C@@H]2C1,17.9
19,CCCn1cc(-c2cc(-c3cnc(OC)nc3)c(C#N)c(N)n2)c(C)n1,16.4
20,COc1cccn(CC(=O)N(C)Cc2ccoc2)c1=O,47.6
21,Cn1ncc(-c2cc(-c3cccc(O)c3)nc(N)c2C#N)c1C1CC1,64.6
22,Cn1cc(-c2c(C#N)c(N)nc3c2CCc2[nH]ccc2-3)cc1C#N,68.4
23,COc1cccc(-c2n[nH]c3c2CN(C(=O)c2ccncc2)CC3)c1,0
